Screens: PubChem, National Center for Advancing Translational Sciences (NCATS)
Lassa entry inh = blocks Lassa virus binding to or entry into cells. Lassa virus pseudotype entry inhibition, cell reporter. Potency, µM (series often up to 37.9 µM), without a hit: at the highest dose activity change, negative = inhibition, usual class: inhibitors. 300,000 compounds, 1.2% hits. AID 540256; calls by dose curve; tested in HEK293 cells; further: potency means the concentration at half of the fitted maximal effect; nearly all actives have a fitted effect of over 50% in size
HCMV inh = human cytomegalovirus inhibition | activity change, negative = inhibition, % at 57.5 µM | 410,000 compounds, 4.5% hits | HFF cells, HCMV-luciferase reporter, 72 h; active compounds read low; in the data active means activity change below about -60%; inconclusive means no clear call, values can overlap the other calls; inactive means above about -39%
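Two compound doses tested in HFFs infected with HCMV-luciferase, MOI 1 PFU/cell, 72 h at 37C. Lysate luminescence read with OneGlo; data normalized against buffer-only and 10uM Salinomycin inhibitor controls.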
MARV entry inh = Marburg virus entry inhibition | Marburg virus pseudotyped entry inhibition, cell reporter | Potency, µM (doses to about 37.8 µM), without a hit: top-dose activity change, negative = inhibition, actives largely listed as inhibitors | 300,000 compounds, 1.8% hits; calls by dose curve; tested in HEK293 cells; further: potency means the concentration at half of the fitted maximal effect
FMDV antiviral = foot and mouth disease virus antiviral activity; FMDV antiviral cell-based qHTS; Potency, µM (doses to about 57.9 µM), without a hit: at the highest dose activity change, negative = inhibition, actives largely listed as inhibitors; 410,000 compounds, 1.2% hits; AID 1159524; calls by dose curve; tested in HEK293T cells; further: read-out not given here; potency means the concentration at half of the fitted maximal effect; nearly all actives have a fitted effect of over 45% in size
An asterisk follows results filed as active; ? = inconclusive; . = no result shown; [ ] = remark or other dose. The list is not random: actives were taken first. Their share in the collection is about 6.2%. On the % scale 0 is the no-effect control and ±100 the full control effect.

SMILES	Lassa entry inh	HCMV inh	MARV entry inh	FMDV antiviral
CCOC(=O)c1cc(S(=O)(=O)NC2CCN(C(=O)OCC)CC2)cn1C	?	-17	-7%	-16%
O=C1CC(N(CCc2ccccc2)C(=S)Nc2ccccc2)C(=O)N1c1ccccc1 (stereo not given)	?	-16	?	-19%
O=C(Nc1ccc(NC(=O)c2ccc([N+](=O)[O-])o2)cc1Cl)c1ccco1	0%	-73*	-12%[46.1 µM]	-4%
CC1CCN(C(=O)CCS(=O)(=O)c2cc3c(cc2Cl)NC(=O)CO3)CC1	13%[46.1 µM]	-18	.	-24%
Cc1cc(C)c(C(=O)CSc2nc3ccccc3c(=O)[nH]2)cc1C	18%	46	5%	-9%
CCc1ccc(S(=O)(=O)NCCc2csc(-c3ccccc3)n2)s1	10%	-63*	?	.
CCOC(=O)/C(=N\Nc1ccc(C(C)=O)cc1)c1csc(Nc2ccccc2)n1	?	?	?	-16%
COc1ccccc1OCc1ccc(C(=O)NCc2ccco2)o1	?	54	0%	6%
CCCN1C(=O)/C(=C/c2ccc(C)o2)SC1=Nc1ccc(OCC)cc1	-13%	5	12%	-13%
CC(C)(C)OC(=O)NCc1ccc(CNC(=O)c2[nH]cnc2C(=O)NCC(=O)OCc2ccccc2)cc1	.	?	.	28µM*
O=C(NC1CCN(S(=O)(=O)c2cccc(F)c2)CC1)c1cccc(F)c1	.	-17	.	-10%
Cc1cc(C)c(NS(=O)(=O)c2cc(-c3cnc(C4CC4)o3)ccc2C)c(C)c1	-17%[46.1 µM]	-13	.	11%
CCc1cc(OCCN(C)C)ccc1Cl	.	21	-6%[46.1 µM]	-1%
C(CCc1nn[nH]n1)CCc1nn[nH]n1	0%	-18	?	-16%
CCC(c1nnc(SCC(=O)Nc2ccc(C(N)=O)cc2)n1Cc1ccccc1)N(C)C (stereo not given)	29%	-1	8%	-7%
O=C(CCCN1C(=O)/C(=C/c2cccs2)SC1=S)Nc1cccnc1	?	-98*	?	-9%
C=CCNC(=O)C1CC1(c1cccc(C)c1)c1cccc(C)c1 (stereo not given)	4%	0	-25%[46.1 µM]	3%
N#Cc1cccc2c1-c1ccccc1/C2=N/NC(N)=S	?	.	?	35µM*
CCOc1ccc(N2C(N)=NC(N)=NC2(C)C)cc1	5%	-68*	?	0%
N#Cc1c(Cl)nsc1NC(=O)c1ccccc1	.	-100*	.	-2%
O=C(CN(c1ccccc1)S(=O)(=O)c1ccccc1)Nc1ccccc1C(=O)NCc1ccco1	?	-62*	?	-12%
CC1(C)N=C(N)N=C(N)N1c1ccc(OCC(=O)N2CCOCC2)c(Cl)c1	.	-101*	.	0%
Cc1cccc(N=Nc2ccc(O)c3ncccc23)c1	?	-102*	4.5µM*	6%
CN(C(=O)CSc1nnc(-c2ccc(F)cc2)c2ccccc12)C1CCS(=O)(=O)C1 (stereo not given)	0%	?	5µM*	?
COc1ccc(CNC(=O)c2ccc3c(c2)N(Cc2ccccc2)CCS3)cc1	4.5µM*	-9	?	9%
SMILES	Lassa entry inh	HCMV inh	MARV entry inh	FMDV antiviral
Cc1cc(F)ccc1-n1nnc(C(N)=O)c1C	1%[46.1 µM]	8	7%[46.1 µM]	0%
Cc1cc(C(=O)Cn2nc(C(=O)O)c3ccccc3c2=O)c(C)n1CCc1ccc(F)cc1	?	-32	5.6µM*	-24%
Cc1ccc(NCC(=O)N/N=C/c2ccncc2)cc1	2%	-2	14%[46.1 µM]	25%
CCN(CC)CCn1c(=N)n(CCO)c2ccccc21	0%	17	-4%	-5%
COc1ccc(O)c(/C=N/NC(=O)c2ccc(CSc3nc(C)cc(C)n3)cc2)c1	?	-90*	?	?
Cn1c(=O)c2c(-c3ccccc3)n(-c3ccc(N)cc3)cc2n(C)c1=O	.	-13	.	-19%
CC(C)Oc1cccnc1N(C)C1CCN(Cc2ccccc2)CC1	-9%	-11	1.8µM*	-21%
COc1cccc(/C=N/NC(=O)COc2cccc3cccnc23)c1O	?	-6	?	-8%
CCOc1ccc(NC(=O)c2ccc3c(=O)n(-c4ccc(OC)cc4OC)c(=S)[nH]c3c2)cc1	.	-82*	.	.
CCOc1ccccc1Nc1nnc(SC(C)C(=O)Nc2nc(-c3ccccc3)cs2)s1 (stereo not given)	6.3µM*	-34	3.5µM*	-17%
CCN(c1ccccc1)S(=O)(=O)c1ccc(C(=O)Nc2nnc(COC)o2)cc1	-13%	17	-23%	-17%
Cc1occc1C(=O)N/N=C/C=C\c1ccccc1[N+](=O)[O-]	5%	-75*	26%[46.1 µM]	26%
COCCCn1c(=N)c(C(=O)NC2CCCC2)cc2c(=O)n3cccc(C)c3nc21	?	2	20%[46.1 µM]	54%
CCC(C)(C)NC(=O)C(c1ccc(OC)cc1)N(C(=O)CCC(=O)Nc1cc(C)on1)c1cccc(F)c1 (stereo not given)	7.1µM*	1	?	-15%
CC(=O)NCCc1ccc(S(=O)(=O)Nc2ccc3c(c2)OCCO3)cc1	-4%[46.1 µM]	-64*	9%[46.1 µM]	-2%
